Inconclusive results are not listed. The source made the active and inactive calls. How the source made its calls: active means hit-call score of the fitted dose curve at least 0.9, where 1 is the maximum; inconclusive means response in the unintended direction; inactive means score below 0.9.

human Peroxisome Proliferator-activated Receptor alpha (PPARa), PPARA (gene 5465), sequence (Q07869 whole entry, looked up, the tested form may be a part): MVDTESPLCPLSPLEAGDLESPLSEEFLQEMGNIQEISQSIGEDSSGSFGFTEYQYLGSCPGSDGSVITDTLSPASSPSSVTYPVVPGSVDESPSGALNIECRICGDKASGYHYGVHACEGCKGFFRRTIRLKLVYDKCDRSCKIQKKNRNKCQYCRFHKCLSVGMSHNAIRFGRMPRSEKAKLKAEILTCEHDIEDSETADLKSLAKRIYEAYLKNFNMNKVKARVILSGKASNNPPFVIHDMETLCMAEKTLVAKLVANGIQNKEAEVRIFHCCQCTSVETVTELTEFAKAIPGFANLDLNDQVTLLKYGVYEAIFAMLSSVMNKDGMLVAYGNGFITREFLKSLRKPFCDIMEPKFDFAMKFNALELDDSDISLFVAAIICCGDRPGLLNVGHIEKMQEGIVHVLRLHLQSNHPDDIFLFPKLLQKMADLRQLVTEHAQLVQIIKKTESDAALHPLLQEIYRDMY

The assay has as its target human Peroxisome Proliferator-activated Receptor alpha (PPARa), PPARA (gene 5465) (UniProt Q07869). Kind of assay: ATG_PPARa_TRANS: Attagene TRANS-FACTORIAL HepG2 Assay for human Peroxisome Proliferator-activated Receptor alpha (PPARa) (AID 2283001). The procedure, abridged: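 HepG2 cells transiently transfected with multiplexed GAL4-UAS reporters driven by exogenous chimeric NR-Gal4 proteins; reporter mRNA measured after 24 h dosing. Read-out by RT-PCR, 6-FAM labelling, HpaI digestion and capillary electrophoresis; gain of signal versus DMSO.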
On to `O=C(O)C1(C(=O)Nc2ccc(Cl)cc2Cl)CC1`, for which the compound was classed as inactive.

Turning to `c1ccc(Nc2ccccc2)cc1`, the outcome was inactive.

Turning to `CCOC(=O)NCCOc1ccc(Oc2ccccc2)cc1`, the compound was classed as inactive.

For `CC(C)(c1ccc(O)cc1)c1ccc(O)cc1`, the compound was called inactive.

On to `CCCCOC(=O)[C@@H](C)Oc1ccc(Oc2ccc(C(F)(F)F)cn2)cc1`, for which the call was inactive.

On to `O=C(c1ccc(O)cc1O)c1ccc(O)cc1O`, for which the call was inactive.

As to `CC(C)(C)[C@@H](O)[C@@H](Cc1ccc(Cl)cc1)n1cncn1`, the compound was classed as inactive.

Regarding `c1ccc2[nH]c(-c3cscn3)nc2c1`, the result was inactive.

In the case of `CCC(C)OC(=O)N1CCCCC1CCO` (centres undefined), the compound was classed as inactive.

Regarding `N#CSCSc1nc2ccccc2s1`, the compound was called inactive.

Regarding `CC(C)CCCCCCc1ccc(O)cc1`, the result was inactive.

Consider `CCNc1nc(N)nc(Cl)n1`, for which the outcome was inactive.

`COC(=O)c1c(Cl)nn(C)c1S(=O)(=O)NC(=O)Nc1nc(OC)cc(OC)n1`: the outcome was inactive.

`C[C@]12C[C@H](O)[C@H]3[C@@H](CCC4=CC(=O)CC[C@@]43C)[C@@H]1CC[C@@H]2C(=O)CO`: the call was inactive.

As to `C#C[C@]1(O)CC[C@H]2[C@@H]3CCC4=CC(=O)CC[C@@H]4[C@H]3CC[C@@]21CC`, the compound was called inactive.

Take `COC(=O)c1ccc(CNS(C)(=O)=O)cc1S(=O)(=O)NC(=O)Nc1nc(OC)cc(OC)n1`: the call was inactive.

For the compound `CCCOC(=O)c1ccc(C(=O)OCCC)nc1`, the outcome was inactive.

For the compound `CCCCOC(=O)C(C)Oc1ccc(Oc2ccc(C(F)(F)F)cn2)cc1` (centres undefined), the call was inactive.

For `CC(=O)S[C@@H]1CC2=CC(=O)CC[C@]2(C)[C@H]2CC[C@@]3(C)[C@@H](CC[C@@]34CCC(=O)O4)[C@H]12`, the compound was classed as inactive.
